The values that follow come from PubChem BioAssay (NCI).

Test in all cases: NCI-60 one-dose screen, 48 h (100 = growth as untreated, 0 = no growth, -100 = all killed)
Details in all cases: 10 µM unless noted

Assay [1] concerns NCI-H23 lung.
Assay [2] has as its system NCI-H226 lung.
The test system of assay [3] is NCI-H322M lung.
Assay [4] has as its system HOP-62 NSCLC.
Assay [5] deals with NCI-H460 lung.
In assay [6] the test system is HOP-92 NSCLC.
Assay [7] has as its system NCI-H522 lung.
The subject of assay [8] is A549/ATCC NSCLC.
Assay [9] concerns 786-0 renal.
Assay [10] concerns COLO 205 colon.
Assay [11] has as its system DU-145 prostate.
For assay [12], the system named is K-562 leukemia.
Assay [13] relates to MALME-3M melanoma.
Assay [14] relates to MDA-MB-231 breast.
In assay [15] the test system is RXF 393 renal.
For assay [16], the system named is SF-268 CNS.
In assay [17] the test system is SF-295 CNS.
The subject of assay [18] is SF-539 CNS.
In assay [19] the test system is UACC-257 melanoma.
For assay [20], the system named is M14 melanoma.

Compounds without any hit were thinned out: in the full panel of roughly 83,000, 20% have a hit.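 Results are percent growth after 48 hours of single-concentration exposure. 100 means growth as in untreated cells, lower positive values show inhibition; negative values down to -100 show cell death.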 Values without a mark were called inactive. The source made the active and inactive calls. How the source made its calls: active means growth percent below 10; inactive means the rest.

Take `COc1ccc(/C=C/C(=O)c2ccc(NC(=O)CSc3nnc(-c4cc(-c5ccccc5)nc5ccccc45)n3-c3ccccc3)cc2)cc1`: the growth is 93.2% in assay [1]; 102% in assay [2]; 99.6% in assay [3]; 97.3% in assay [4]; 107% in assay [5]; 84.9% in assay [6]. Besides, the growth in assay [7] was 83.9%; in [8], 97.9%; in assay [9] it was 95.4%; in [10] it was 110%; in assay [11], 94.9%; in assay [12] it was 88.8%. Further, the growth in assay [13] was 98%; in [14], 87.3%; in assay [15] it was 103%; in assay [16], 98.3%; in assay [17], 103%; in assay [18], 97.8%. The growth in assay [19] is 105%.

Take `CN(C)c1ccc(/C=C2/C=C(c3ccccc3)OC2=O)cc1`: the growth is 95.4% in assay [1]; 105% in assay [2]; 96.9% in assay [3]; 96.3% in [4]; 103% in assay [5]; 98.2% in [6]. The growth in assay [7] is 55.7%; in assay [8], 96.4%; in assay [9] it was 100%; in [10] it was 99.3%; in assay [11], 101%; in [12] it was 46.9%. For the same molecule, the growth is 96.2% in assay [13]; 109% in assay [14]; 89.5% in assay [15]; 101% in assay [16]; 79.4% in assay [17]; 102% in assay [18]. Also, the growth in assay [19] was 89.2%.

As to `CCN1C(=S)N(CC)C2C1NC(=S)N2/N=C/C=C/c1ccccc1OC` (stereo unspecified), the growth in assay [1] was 24.1%; in assay [2], 57%; in assay [3], 45.2%; in assay [4], 39.2%; in assay [5], 6.8% (active); in assay [6], 74.6%. Moreover, the growth in assay [7] was -11.3% (active); in assay [8], 17.7%; in assay [9], 35.6%; in assay [10], 10%; in [11] it was 13.9%; in assay [12], 10.2%. Further, the growth in assay [13] is 53.5%; in [14], 11.5%; in assay [15], 20.4%; in assay [16], 56.4%; in [17] it was 12.4%; in assay [18], -18.5% (active). Further, the growth in [19] is 53.6%.

`c1ccc(CNc2ccc3nc(CCC4CCCCC4)[nH]c3c2)cc1`: the growth in assay [1] is 68.2%; in assay [2], 71.4%; in assay [3] it was 86.7%; in assay [4] it was 80.1%; in assay [5], 78.1%; in [6], 44.7%. In addition, the growth in [7] is 58.3%; in assay [8] it was 72.5%; in [9], 62.2%; in assay [10], 1.16% (active); in [11], 80.1%; in assay [12], 14.6%. Besides, the growth in assay [13] was 58.3%; in [14], 77.7%; in [15] it was 66.5%; in assay [16] it was 79.8%; in [17] it was 81%; in assay [18], 82.1%. Besides, the growth was 74.2% in assay [19] and 76.2% in [20].

Turning to `NS(=O)(=O)c1ccc(N/C=C/C(=O)c2cc3ccccc3oc2=O)cc1`, the growth in assay [1] is 88%; in assay [2], 86.9%; in [3] it was 92.9%; in assay [4], 84.7%; in assay [5] it was 96.8%; in assay [6] it was 76.1%. For the same molecule, the growth in assay [7] is 96.3%; in assay [8], 97.1%; in [9] it was 96.1%; in assay [10] it was 102%; in [11], 109%; in [12], 94.8%. Further, the growth in assay [13] was 85%; in assay [14], 85.2%; in assay [15], 102%; in assay [16] it was 95.5%; in [17] it was 103%; in [18], 93%. For the same molecule, the growth in assay [19] is 110%.

Consider `O=C(Nc1cccc(NC(=O)C2CCCCC2)c1)c1ccccn1`, for which the growth in [1] was 88.3%; in [2], 106%; in assay [3], 89.2%; in assay [4], 100%; in [5], 114%; in assay [6], 112%. Further, the growth in [7] was 89.9%; in assay [8], 102%; in [9], 95%; in assay [10], 117%; in [11] it was 103%; in assay [12], 85.2%. Further, the growth in assay [13] is 91%; in assay [14], 104%; in [15], 125%; in [16], 95.7%; in assay [17], 97.9%; in assay [18], 98.1%. Further, the growth in assay [19] was 108%; in assay [20], 91.7%.

With `Cc1nc2ccccc2c(/C=C/c2ccc(C(F)(F)F)cc2)c1C(=O)/C=C/c1ccccc1`, the growth in [1] was -12.9% (active); in assay [2] it was -0.692% (active); in assay [3], 20.5%; in assay [4], -34.8% (active); in [5], -74.9% (active); in assay [6], 16.5%. The growth in [7] is -61.9% (active); in [8], 6.27% (active); in assay [9], -14.1% (active); in assay [10], -54.6% (active); in assay [11], -43.6% (active); in assay [12], 4.16% (active). The growth was -65.2% (active) in assay [13]; -39.9% (active) in [14]; -82.9% (active) in [15]; 33.4% in assay [16]; -45.3% (active) in assay [17]; -83.6% (active) in assay [18]. Also, the growth in assay [19] was -25.5% (active); in assay [20], -25.9% (active).

Regarding `Cn1cc(-c2ccc3cc(-c4ccc(CC(=O)Nc5cc(C(C)(C)C)on5)cc4)cnc3c2)cn1`, the growth in assay [1] is 46.1%; in assay [2], 43%; in assay [3], 16.5%; in assay [4], 44.4%; in [5], -3.39% (active); in assay [6], 50.9%. The growth in assay [7] is 17.2%; in assay [8] it was 16.5%; in assay [9], -92.6% (active); in [10], 35.3%; in [11], 22.1%; in [12], 5.03% (active). For the same molecule, the growth in assay [13] was -15.8% (active); in assay [14], 11.4%; in assay [15] it was -0.246% (active); in assay [16], 15.7%; in assay [17], 29.7%; in assay [18], 20.4%. The growth in assay [19] was 5.83% (active); in [20] it was 0.0609% (active).
